Results taken from ChEMBL document CHEMBL4513216, “Probing the Open Global Health Chemical Diversity Library for Multistage-Active Starting Points for Next-Generation Antimalarials” (ACS Infect Dis, 2020).
Hit rate of the full screen: of about 68,000 compounds, about 2,700 (4%) showed an effect of 50% or more. Shown is part of a subset that was picked to be rich in strong results.

Tested on: Plasmodium berghei
Assay: Screen against P. berghei liver stage (PbLuc), transformed with Luciferase, at 2uM
Assay type: functional, HepG2
Details: tested at 2 uM

| SMILES | INHIBITION |
| --- | --- |
| OC(COCc1cccs1)CSc1nnc2ccccn12 (stereo unspecified) | 45.82% |
| CN(Cc1ccccc1)CC1(O)CCCN(CC(C)(C)C)C1=O (stereo unspecified) | 16.64% |
| CCCNC(=O)NCc1nc(C)c(C)o1 | 22.34% |
| O=C(NCCSc1ccccc1F)NCc1cccnc1 | 68.04% |
| Cc1cc2nc(SCC(=O)N3CCOCC3)n(CCC(C)C)c(=O)c2[nH]1 | 44.15% |
| Cc1cccc(C2(O)CCN(Cc3ccccc3N3CCCC3)CC2)c1 | 4.06% |
| CCOCCCNC(=O)C1(C)CCC(=O)N1c1ccccc1F (stereo unspecified) | 19.99% |
| CC(C)CNC(=O)CN1C=Nc2ccccc2S1(=O)=O | 21.89% |
| CN(C)CC(=O)N1Cc2nc(C(=O)N3CCCN(C)CC3)oc2C1 | 13.25% |
| CC(=O)N1CCN(Cc2ccncc2)CC2(CC(=O)N(C)C2)C1 (stereo unspecified) | 3.49% |
| CN(C)c1cc(C(=O)N2CCCN(Cc3cscn3)CC2)ccn1 | 51.21% |
| c1ccc(CN2CCc3ncnc(C4CCOC4)c3CC2)nc1 (stereo unspecified) | -4.2% |
| O=C(C1CC=CC1)N1C[C@@H]2CN(Cc3ccsc3)CCO[C@@H]2C1 | -10.92% |
| O=C(NC1CC1)N1CCn2c(Cn3cccn3)cnc2C1 | 53.08% |
| CCCc1cc(C(=O)N2CCC3(CC2)CN(CCN(C)C)C(=O)O3)no1 | 28.73% |
| Cc1ccc(CN(C)C(C(=O)O)c2ccc3c(c2)OCO3)o1 (stereo unspecified) | -39.01% |
| COc1cc(N2CC[C@@H](O)[C@@H]2Cc2cccnc2)ncn1 | 32.21% |
| Cc1nc(N2CCOCC2)nc2c1CCN(C(=O)NC1CCCC1)CC2 | 51.57% |
| CS(=O)(=O)NCc1ncn2c1CN(CCN1CCCC1)CCC2 | 10.64% |
| COc1ccccc1OCc1cc(C(=O)N2CCC(NC(C)=O)C2)n[nH]1 (stereo unspecified) | -49.85% |
| COc1cn(-c2ccccc2)nc1C(=O)NCCCN1CCCC(C)C1 (stereo unspecified) | 20.11% |
| O=C(c1ccc2c(c1)OCO2)N1CCC[C@]2(C[C@H](OCC3CC3)CO2)C1 | 10.43% |
| Cc1nc(Cn2c(=O)cnc3ccccc32)n(C)n1 | -48.07% |
| Cc1nc(CN2C[C@@H](CN3CCOCC3)[C@@H](CO)C2)c2ccccn12 | 25.81% |
| O=C1N[C@@H]2CCN(C(=O)C3CC3)[C@@H]2C(=O)N1c1ccc(F)cc1 | 34.24% |
| Cc1nn(C)c(N2CCOCC2)c1CNCc1ccoc1C | 10.4% |

| SMILES | INHIBITION |
| --- | --- |
| COc1cc(CCC(=O)N2CCC(c3cnccn3)CC2)on1 | -56.97% |
| O=C(CCCn1cncn1)N1CCCC1c1nc(-c2ccccc2)no1 (stereo unspecified) | 48.21% |
| CN(CCO)C1CCN(c2ncc3c(n2)CCN3c2ccccc2)CC1 | 15.84% |
| Cc1ccc2cc(C(=O)N3CCN(C(=O)N(C)C)CC3)ccc2n1 | 7.02% |
| Cc1noc(C)c1CNC(=O)N(C)C1CCN(c2ccccc2)C1=O (stereo unspecified) | -7.88% |
| O=C1CCSCC(C(=O)N2CCN(C3CCCCC3)CC2)N1 (stereo unspecified) | 51.94% |
| CNC(=O)C1CCN(c2ncc3c(n2)CCN3c2ccccc2)C1 (stereo unspecified) | 51.96% |
| Cc1cnc(N)c(C(=O)C2CCN(C(=O)c3cnc(C)cn3)CC2)c1 | 25.72% |
| COCCN1CCCn2cnc(CNC(=O)N(C)C)c2C1 | 2.33% |
| COCCCN(C)Cc1nc2c(cnn2C)c(=O)[nH]1 | -135.87% |
| Cn1ccnc1CN1CCN(CC(O)c2cccc(F)c2)CC1 (stereo unspecified) | -0.3% |
| CN(Cc1ccco1)C[C@H]1OC[C@@H]2CCN(Cc3nccs3)C[C@@H]21 | -13.27% |
| O=C(NC1CCCN(c2ccc(OC(F)F)cc2)C1)c1c[nH]nn1 (stereo unspecified) | 5.48% |
| Cc1ccc(C(=O)N2CCOCC3(CCN(C4CCOCC4)C3)C2)o1 (stereo unspecified) | 14.89% |
| Cc1noc([C@@H]2C[C@H]3OCC[C@H]3N(Cc3ccoc3)C2)n1 | 51.26% |
| COCC(=O)N1CCC2(CC1)COCCN2Cc1ccc(F)cc1 | -5.65% |
| CCNc1c(NC(=O)NCCOC)c(=O)oc2ccccc12 | -25.41% |
| CN(C)c1ncc(-c2cc(C(=O)NCCO)n(CC3CC3)c2)cn1 | 23.53% |
| CCn1ccnc1CN1CCNCC1C (stereo unspecified) | -47.18% |
| Cc1ccc(-c2cn[nH]c2C2CCCN(c3ncccn3)C2)cc1 (stereo unspecified) | -16.71% |
| CC1=N[C@@]2(CC[C@@H]3CN(CC4CC4)C[C@@H]32)C(=O)N1CC(C)C | 28.85% |
| Cc1nc(NC(=O)c2nn(-c3ccc(F)cc3C)cc2O)n[nH]1 | 2.82% |
| COCCNC(=O)Nc1ccc(-c2nc(C(C)C)no2)cc1 | 58.53% |
| c1cnc(-c2nn3c(CN4CCCCCC4)nnc3s2)cn1 | 55.73% |
| COCCN(CCOC)c1ncccc1I | 38.1% |
| Cc1cc(C2CCCN2CCCc2nc3ccccc3o2)on1 (stereo unspecified) | -27.69% |

| SMILES | INHIBITION |
| --- | --- |
| CC(C)CN1CC[C@H](c2nnc(COc3ccc(F)cc3)o2)C1 | 10.65% |
| O=C(Nc1c(N2CCCC2)cccc1N1CCCC1)c1ccccn1 | 32.26% |
| Cc1nc(C)c(C(C)NCc2c(C)nn(C)c2N(C)C)s1 (stereo unspecified) | -30.49% |
| COc1ccc(-c2nnc(SC(C)C(=O)NCC(C)C)[nH]2)c(OC)c1 (stereo unspecified) | 59.18% |
| COc1cn(-c2ccccc2)nc1C(=O)NCCN1CCCC(C)C1 (stereo unspecified) | 66.2% |
| c1ncn(CCNC2CCCN(Cc3noc(C4CC4)n3)C2)n1 (stereo unspecified) | 54.29% |
| Fc1cnc(N2CCC3(CC2)CC(OCc2cccnc2)CO3)nc1 (stereo unspecified) | 11.18% |
| O=C(NCCc1nnc2n1CCC2)N1CCC2(CCCCC2)C1 | -9.03% |
| Cc1ccc(CN2CCc3c(COCC4CC4)nn(C)c3C2)s1 | 22.12% |
| Cc1nn(C)c(C)c1C(C)NCc1ccsc1 (stereo unspecified) | 38.83% |
| O=C(C1CCOCC1)N1CCOC(CC2CCCCC2)C1 (stereo unspecified) | 28.91% |
| COC(=O)[C@H](C)NC(=O)c1cc(-c2cccc(Cl)c2)no1 | 11.28% |
| O=C(CN1C(=O)CCC1=O)N1CCOCC1 | 9.1% |
| O=C(CCn1cccn1)N1C[C@H]2CC[C@@H](C1)N(Cc1ccccn1)C2=O | -19.54% |
| CC1CN(C(=O)C2(c3ccc(F)cc3F)CCOCC2)CCO1 (stereo unspecified) | 20.14% |
| Cc1oc(NC(=O)C(C)N2CCN(C(=O)C3CC3)CC2)c(C#N)c1C (stereo unspecified) | 30.59% |
| CC(C)c1noc(CCCC(=O)N2CCN(C)CC2c2ccccc2)n1 (stereo unspecified) | 14.63% |
| O=C(Nc1cnccn1)[C@@H]1COC[C@H]2CN(C3CCCC3)C[C@H]21 | -31.17% |
| CSCc1noc(CN2CCC3(CC2)CC(=O)N(CC(C)C)C3)n1 | 10.61% |
| Cc1ccc(-c2cc(CNC(=O)N3CCC(N(C)C)CC3)on2)cc1 | 23.24% |
| Cc1cc(CNCC2(O)CCOCC2)ccc1Br | -6.29% |
| Cn1c(=O)n(C)c2cc(C3SCC(=O)Nc4ccsc43)ccc21 (stereo unspecified) | 74.91% |
| COCCn1ccc(NC(=O)Nc2ccccn2)n1 | -48.53% |
| Cc1ncoc1C(=O)N1C[C@H]2CCC[C@@]2(COCc2cccnc2)C1 | 30.77% |
| Cc1cc(C2CCCN2C(=O)CN2C(=O)OC(C)(C)C2=O)on1 (stereo unspecified) | 40.83% |
| CC(C)(C)c1n[nH]cc1CNC1CCC(OCC(F)(F)F)CC1 (stereo unspecified) | -8.63% |

| SMILES | INHIBITION |
| --- | --- |
| COCc1nc(C(=O)N2CCCC(n3ccnc3)C2)cs1 (stereo unspecified) | 28.54% |
| CN(C)Cc1nnc(C2CCN(c3ncccn3)CC2)n1C1CC1 | -61.17% |
| CCN1CC[C@@]2(C(=O)N3CCOCC3)CCN(C(=O)NC)CC[C@@H]12 | 19.42% |
| CC(COc1ccc(F)cc1F)NC(=O)NCCN1CCOCC1 (stereo unspecified) | -30.55% |
| CC1CCN(C(=O)Cn2cc(I)cn2)CC1 | 66.74% |
| CCCC1CCCN(C(=O)CCn2cccn2)CC1 (stereo unspecified) | 63.68% |
| CCc1nc(-c2noc3ccc(C(=O)N(C)CCOC)cc23)co1 | 63.23% |
| CC(C)C(=O)N(C)Cc1nnc2n1CCCCC2 | 21.82% |
| COc1cccc(OCCc2nc3c(cc2C(N)=O)CCC3)c1 | 23.18% |
| Cc1cccc(CN2Cc3[nH]nc(COCC4CC4)c3C2)n1 | -4.06% |
| Cc1cc(-c2cnc(N3CCSCC3)nc2-c2ccc(C)s2)on1 | -48.18% |
| O=c1c(S(=O)(=O)N2CCCCC2)cccn1Cc1ccccc1Cl | -10.16% |
| O=C(O)c1csc(S(=O)(=O)Nc2cccc(OC(F)F)c2)c1 | -56.15% |
| COCC1CCCN(C(=O)c2ccccc2NCc2cccnc2)C1 (stereo unspecified) | 22.39% |
| CCS(=O)(=O)N1CCC(Nc2c(F)cc(C#N)cc2F)CC1 | 55.17% |
| CC1CCc2nn(CCNC(=O)c3cccs3)c(=O)cc2C1 (stereo unspecified) | 28.82% |
| COc1cc(C)c(CN2CCC3(CC2)[C@H](O)C[C@@H]3OCCN)cc1C | 72.05% |
| O=C(O)CC(CC(=O)N(Cc1ccsc1)C1CC1)c1cccs1 (stereo unspecified) | 1.06% |
| O=C(CCn1ncc2ccccc21)N1CCCC(Cc2cccnc2)C1 (stereo unspecified) | 20.44% |
| CC(=O)N1CCC(Cc2ccc(-c3ccnn3C)nc2)CC1 | 35.19% |
| Cc1ccnn1CC(=O)N(C)Cc1cnn(-c2ccccc2)c1 | 60.67% |
| CNC(=O)c1cc2c(nc1NCC(C)C)CCN(C)CC2 | 20.21% |
| CCn1cnnc1C1CCN(C(=O)c2cc(F)ccc2OC)CC1 | 27.5% |
